This is a sample that favours compounds with a hit; in the whole collection about 19% have one here.
ELG1 DNA repair: inhibitors of ELG1-dependent DNA repair in HEK293T cells; AID 504467; HEK293T ELG1-luciferase reporter, luminescence, 16 h; DNA damage induced by 5-fluorouridine; actives 2.3% (n = 330,000); Potency, µM (top dose mostly 46.1 µM), inactives show at the top dose activity change, negative = inhibition, actives largely listed as inhibitors; note: potency is the fitted concentration of half-maximal effect; nearly all actives have a fitted effect of over 55% in size
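5-Fluorouridine DNA damage + compound/DMSO, 2,000 cells/well, 16 h, 37 °C/5% CO2. ONE-Glo, 30 min RT, luminescence. Readout = decrease in reporter signal.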
TDP1 cell CPT: growth inhibition of DT40 Tdp1-/-;hTDP1 cells with camptothecin (screen for TDP1 inhibitors); Potency, µM (highest dose often 46.2 µM), for the others: top-dose activity change, negative = growth inhibition, most hits filed as inhibitors; chicken DT40 Tdp1-/-;hTDP1 cells + 20 nM CPT, ATP luminescence, 48 h; AID 686979; actives 12% (n = 420,000); note: potency is the fitted concentration of half-maximal effect; nearly all actives have a fitted effect of over 55% in size
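Cell growth measured by CellTiter-Glo luminescence after a minimum 48 h, 37 C compound exposure with 20 nM CPT in Tdp1-knockout DT40 cells stably expressing hTDP1, seeded 400/well; qHTS titration format.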
DT40 TDP1 no CPT: qHTS for Inhibitors of human tyrosyl-DNA phosphodiesterase 1 (TDP1): qHTS in cells in absence of CPT; AID 686978, 2013; Potency, µM (top dose mostly 46.2 µM), for inactives: at the top dose activity change, negative = growth inhibition, most hits filed as inhibitors; DT40 Tdp1-/- hTDP1 cells, no CPT, ATP luminescence, 48 h; actives 15% (n = 420,000); note: potency is the fitted concentration of half-maximal effect; nearly all actives have a fitted effect of over 55% in size
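Readout: luminescence from CellTiter-Glo after 30 min in the dark at RT. Cells: DT40 Tdp1-/- with stable hTDP1, 400/well. Exposure: compounds alone, ≥48 hr, 37 °C.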
IL1B secr inh: blocks inflammasome-driven IL-1 beta release | actives 4.7% (n = 360,000) | THP-1 LPS/ATP IL-1B secretion, AlphaLISA, 16 h; active compounds read low | AID 743279 | activity change, % at 57.5 µM; in the data active = activity change below about -50%; inconclusive = mostly about -30% to -49%
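Secreted IL-1B measured by AlphaLISA bead assay after 16 h compound exposure of THP-1 cells; compounds (final up to 57.5 uM) added 1 h before LPS (250 ng/mL) and ATP (1.25 mM) stimulation; lower signal means less secretion.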
HT1080-NT tox: kills 2HG-producing HT-1080-NT fibrosarcoma cells | Potency, µM (top dose mostly 46.1 µM), for inactives: at the top dose activity, negative = less viability, most hits filed as cytotoxic | HT-1080-NT fibrosarcoma viability, CellTiter-Glo ATP luminescence, 48 h | actives 1.6% (n = 360,000);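 note: NT is the 2HG producing partner of a matched IDH1 knockdown line; potency is the fitted concentration of half-maximal effect; 0% = DMSO-treated cells and -100% = media-only wells without cells; nearly all actives have a fitted effect of over 55% in size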
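Viability by CellTiter-Glo luminescence after 48 h compound exposure at 37C of HT-1080-NT cells (750/well, RPMI, 5% FBS). % activity scaled between DMSO wells and medium-only wells, then curve-fitted and categorized by curve class.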
HT1080 IDH1KD tx: toxicity to HT-1080 IDH1 knockdown cells (counter line). HT-1080 IDH1 knockdown viability, ATP luminescence, 48 h. Potency, µM (series often up to 46.1 µM), for inactives: at the highest dose activity, negative = toxicity, actives largely listed as cytotoxic. actives 2% (n = 360,000). AID 686971;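 note: potency is the fitted concentration of half-maximal effect; 0% = DMSO wells and -100% = cell-free medium wells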
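Cytotoxicity counter-line: IDH1KD HT-1080, 48 h, CellTiter-Glo. Curves classed by r2, magnitude and activity.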
* marks the source's active call; other numbers are inactive results; ? = inconclusive; · = no result shown; ! = not confirmed by another sample. Unless noted, calls come from the whole dose curve; as a rule, active = well fitted curve in the direction sought with a large enough effect; inconclusive = small, poorly fitted or top-dose-only effect, or another doubt; inactive = no such curve, though single readings can be large; an effect the other way counts as inactive or inconclusive. Unless noted, % is set by controls: 0 for no effect and ±100 for the full control effect.

SMILES	ELG1 DNA repair	TDP1 cell CPT	DT40 TDP1 no CPT	IL1B secr inh	HT1080-NT tox	HT1080 IDH1KD tx
CCN(CC)C(=O)c1nn(Cc2ccccc2)c(=O)c2ccccc12	-18%	1%	7%	0	5%	14%
Cc1cc(-c2onc(C)c2C(=O)Nc2ccc(C(F)(F)F)cc2)no1	-10%	4%	-2%	27	4%	8%
Cc1cccc(N2CCN(C(=O)c3cc(C)oc3C)CC2C)c1 (centres undefined)	-6%	?	16µM*	?	-13%	-5%
CC(=O)c1cccc(NC(=O)c2ccc3c(c2)OCO3)c1	?	?	?	-8	3%	0%
COc1ccc(C(=O)N2CCC3(CCCN(Cc4cc(C(F)(F)F)cc(C(F)(F)F)c4)C3)CC2)cc1	·	21µM*	?	·	·	·
CC(=O)NCCc1ccc(O)cc1	7%	-7%	-16%	15	13%	0%
O=S(=O)(c1ccccc1)n1nc(-c2ccco2)nc1NCc1ccccc1	·	?	-22%	·	·	·
CC(C)(C)c1ccc(-c2nc(SCCOc3ccc(Cl)cc3)n3[nH]c(=O)cc3n2)cc1	·	18µM*	-80%	·	·	·
COc1ccc(CC2(CO)CCN(Cc3cccc(OC)c3OC)CC2)cc1	-4%	-29%	-6%	-4	-11%	-13%
COc1ccc(NC(=O)Cn2c(SCc3ccc(C)cc3)nc3cccnc32)cc1OC	·	2.3µM*	1.6µM*	·	·	·
CN(C)C=NC(=O)c1cc2c(n(-c3ccccc3)c1=O)CC(C)(C)CC2=O	·	3%	2%	·	·	·
Cc1ccc(Oc2nc(CN3CCOCC3)nc3sc4c(c23)CCC(C)C4)cc1 (centres undefined)	26µM*	?	?	-57*	-2%	-11%
COc1cc2c(NC3CCN(C)CC3)nc(N3CCCN(C)CC3)nc2cc1OCCOCCN(C)C	·	?	-29%	·	·	·
CC(C)N(C(=O)Cn1c(=O)oc2ccccc21)c1ccccc1	1%	-2%	-25%	16	1%	-1%
Cc1cc(C)nc(N2CCC(C(=O)NCc3ccccc3)CC2)n1	12%	-2%	1%	22	1%	0%
CCOC(=O)C1(C)C=C(Nc2cccc(OC)c2)C(=O)N1c1ccccc1 (centres undefined)	-3%	-9%	-22%	·	-5%	-9%
CCCCNC(=O)c1ccc2nc(CC)c(N(C)Cc3ccc(OC)cc3)n2c1	·	16µM*	?	-10	1%	0%
COc1ccc(NC(=O)c2cc(-c3ccncc3)nc3ccccc23)c(OC)c1	?	?	?	-20	?	?
CCOC(=O)C(C(=O)OCC)C(c1ccccc1)N1CCN(c2ccccc2)CC1 (centres undefined)	·	?	21µM*	-16	2%	-2%
CCc1nnc(NC(=O)Cc2ccc(OC)c(OC)c2)s1	0%	0%	8%	6	3%	1%
CC(C)(CN1CCCCC1)NS(=O)(=O)c1ccc(Cl)cc1	·	-9%	-8%	-10	0%	0%
CCN(CC(=O)Nc1c(F)cccc1F)C(=O)c1cccc(S(=O)(=O)N(C)c2ccccc2)c1	-3%	13µM*	15µM*	-5	1%	-8%
CCOC(=O)N1CCN(C(=O)Cn2nc(C)n3nc(-c4ccc(CC)cc4)cc3c2=O)CC1	1%	16µM*	21µM*	13	-1%	-2%
Clc1ccc2c(ccc[n+]2CCC2CCCCC2)c1	·	10µM*	8.9µM*	·	·	·
COC(=O)C1OC(=O)C2O[C@@]23[C@]2(C)C(OC(C)=O)CC4C(C)(C)C(=O)CC[C@]4(C)C2CC[C@@]13C (some centres undefined)	·	-4%	-21%	·	·	·
SMILES	ELG1 DNA repair	TDP1 cell CPT	DT40 TDP1 no CPT	IL1B secr inh	HT1080-NT tox	HT1080 IDH1KD tx
Nc1ccc2nc(-c3ccccc3)c(-c3ccccc3)nc2c1	-2%	?	21µM*	31	-4%	-2%
O=C1COc2ccc(C(=O)/C=C/c3ccccc3)cc2N1	9%	5.2µM*	5.2µM*	-2	-4%	-3%
COc1ccc(OC)c(S(=O)(=O)NC(=O)C2(C)CCN2C(=O)c2ccco2)c1 (centres undefined)	·	0%	-6%	3	24%	4%
COc1cccc(-c2cc(NCc3ccc(OC)cc3OC)ncn2)c1	·	10µM*	13µM*	·	·	·
COc1cccc(C(=O)Nc2cc([N+](=O)[O-])ccc2N2CCN(C)CC2)c1	-19%	?	-20%	-11	-20%	?
CCCN1CCN(CCCNC(=O)c2cc3c(=O)[nH]c4ccc(C)cc4c3s2)CC1	6%	?	16µM*	·	21µM*	26µM*
O=C(Nc1ccccc1Cl)c1cc(C2CCCCN2S(=O)(=O)c2ccc(F)cc2F)on1 (centres undefined)	·	16µM*	21µM*	42	1%	-28%
CCOC(=O)C(=CNc1cc(C)ccc1[N+](=O)[O-])C(=O)OCC	?	?	?	-13	22%	14%
CCC(CNC(=O)c1c(C)nn(-c2ccccc2)c1Cl)c1ccccc1 (centres undefined)	19%	23µM*	21µM*	-82*	7%	3%
COc1cc(Nc2ccccn2)cc(C(=O)Nc2cccc(C(F)(F)F)c2)c1	?	16µM*	?	-5	?	?
Oc1cccc(C2c3[nH]c4ccccc4c3CCN2Cc2ccoc2)c1 (centres undefined)	-9%	-26%	-25%	-4	1%	-3%
O=C(COC(=O)c1ccccc1-c1nc2ccccc2s1)Nc1ccccc1C(F)(F)F	23µM*	3%	-2%	17	18%	15%
CC[C@@H]1C=C(C(=O)O)[C@H](c2ccc(C)cc2)N1S(=O)(=O)c1ccc(C)cc1	-3%	9%	6%	44	-11%	-2%
COc1ccc(OC)c(NC(=O)c2nc(SCc3ccccc3F)ncc2Cl)c1	·	10µM*!	14µM*!	·	·	·
